# This is one part of a sample in which hits are shown more often than they occur.
# RmlCD inh mix: RmlC and RmlD coupled enzyme inhibitors, primary screen, biochemical, 384-well, compound mixtures, retest; inhibition, % at 5.5 µM; RmlC/RmlD coupled enzyme inhibition, 384-well mixture HTS; AID 1532, 2009; 110,000 tested, 0.39% active; in the data active means inhibition above about 30%, passing the limit was not always enough
# HIV RNase H inh-1: HIV-1 RT RNase H inhibitors, primary screen, biochemical, fluorescence; Gag-Pol polyprotein (Human immunodeficiency virus type 1 group M subtype B (isolate …; RT-RNase H RNA/DNA duplex cleavage; inhibition, % at 10 µM; 65,000 tested, 1.9% active; AID 565, 2006; in the data active means inhibition above about 50%
# HIV RNase H inh-2: HIV-1 RT RNase H inhibitors, retest, confirmation, biochemical | AID 651, 2007 | inhibition, % at 10 µM | shares compounds with HIV RNase H inh-1 | Recombinant RT RNase H, fluorescent RNA/DNA duplex cleavage | 1,000 tested, 39% active; in the data active means inhibition above about 48%
# * marks the source's active call; other numbers are inactive results; ? = inconclusive; nt = no result shown.
SMILES,RmlCD inh mix,HIV RNase H inh-1,HIV RNase H inh-2
CCCCCC(=O)OC(CN1CCCCC1)CN1CCCC1=O (stereo not drawn),?,-20.1,nt
CCOC(=O)CCc1c(C)nc(SCCN2CCCC2)c(C#N)c1C,-11.2,3.7,nt
O=C(O)C1Sc2[nH]c(=O)sc2C2c3cc(Cl)ccc3OC(=O)C12 (stereo not drawn),2.4,71.9*,19.9
N#Cc1c(-c2cccnc2)c2c([nH]c1=S)CCCC2,-14.5,89.7*,68.8*
Cc1ccc(NCc2ccccc2O)cc1,-3.7,nt,nt
COCCn1cnnc1SCC(=O)Nc1ccccc1C(=O)Nc1ccc2c(c1)OCO2,-13.6,6.6,nt
COc1cc(OC)cc(C(=O)Nc2ccc(-c3nc4ccccc4o3)cc2)c1,-12.5,-2.7,nt
O=C(O)CCC(=O)OCC1CCCO1 (stereo not drawn),-14.6,-5.5,nt
Cc1nnc(Sc2nc3c(c(=O)[nH]c(=O)n3C)n2Cc2ccccc2Cl)s1,nt,-14.1,nt
COc1cccc(/C=N/n2c(-c3cccs3)n[nH]c2=S)c1,-6.1,nt,nt
CC1CCCC(NC(=O)c2ccc3c(=O)n(CC4CCCO4)c(=O)[nH]c3c2)C1C (stereo not drawn),?,5.3,nt
CCOC(=O)CSC1=C(C#N)C(c2ccc(F)cc2)C(C(C)=O)=C(C)N1 (stereo not drawn),-12.4,73.0*,13.6
Cc1cc(NC(=O)CSc2nc3ccccc3s2)no1,-11.9,nt,nt
CCCc1nnc(NC(=O)Cn2c(=O)oc3ccccc32)s1,nt,77.2*,-15.8
COC(=O)c1cnc2ccccc2n1,-10.8,nt,nt
COc1ccc2cc(C(=O)NCc3ccco3)c(=O)oc2c1,13.7,-16.8,nt
O=C(O)C1Nc2c(C(=O)N3CCOCC3)cccc2C2C=CCC12 (stereo not drawn),6.5,76.8*,34.7
CCCc1cc(O)c2c(C)cc(=O)oc2c1,-9.5,nt,nt
c1ccc(OCc2nn3c(C4CCCCC4)nnc3s2)cc1,-2.5,63.5*,28.6
Cc1c(Br)c([N+](=O)[O-])nn1C(C)C(=O)N1CCCc2ccccc21 (stereo not drawn),-0.2,nt,nt
CCN1CCN(C(c2cccc(OC)c2)c2sc3nc(C)nn3c2O)CC1 (stereo not drawn),nt,-27.5,nt
Cc1cc(C)n(-c2nnc(C)n2/N=C/c2cc(Br)ccc2OCc2ccccc2)n1,4.3,-79.2,nt
Cc1ccc(-c2nc3ccccc3o2)cc1NC(=O)c1ccc2c(c1)OCO2,-0.5,61.8*,14.0
CCCCOC(=O)CSc1nc(N)c(C#N)c(-c2ccc(OCC)cc2)c1C#N,-6.6,-10.0,nt
COC(=O)C1Sc2[nH]c(=O)sc2C2c3ccccc3OC(=O)C12 (stereo not drawn),-11.7,-1.1,nt
SMILES,RmlCD inh mix,HIV RNase H inh-1,HIV RNase H inh-2
Cc1cc2nn(-c3cccc4ccccc34)nc2cc1N,-33.4,66.6*,22.1
Cc1cc(NC(=O)c2cc3ncc(Br)cn3n2)no1,-13.7,-1.7,nt
COc1cccc(C2c3c(oc4ccc(Cl)cc4c3=O)C(=O)N2c2cc(C)on2)c1OC (stereo not drawn),5.8,50.4*,42.3
Cc1ccc2cc3cc(C(=O)N4CCN(C(=O)c5ccco5)CC4)sc3nc2c1,6.2,55.1*,29.3
CCn1c(=S)sc2nc(C)sc21,3.7,84.0*,46.0
COC(=O)c1ccc(COc2ccc(-c3nn[nH]n3)cc2)cc1,4.3,-42.0,nt
CC(C)C1C(C#N)=C(N)SC(N)=C1C#N,130.9,-7.6,nt
N#Cc1c(-c2ccccc2)cc(-c2ccco2)c(C#N)c1N,nt,46.4,nt
N#Cc1c(N)nc2c(c1-c1cccnc1)CCCCC2,-10.4,-12.6,nt
COc1ccc(C2=CC(=O)OC3(CCCC3)O2)cc1,6.2,nt,nt
CCCC(=O)Nc1ccc(N2CCN(C(=O)c3cccs3)CC2)cc1,7.9,-43.1,nt
CCN(CC)c1ccc(C(=O)Nc2cccc(F)c2)cc1,-4.4,5.8,nt
CCCCCCCCCCCCCCCC(=O)OC[C@H](COP(=O)([O-])OCC[N+](C)(C)C)OC(=O)CCCCCCCCCCCCCCC,-5.3,nt,nt
COc1cc(C(=S)N2CCCCC2)ccc1O,-6.2,nt,nt
CCCCn1c(=O)[nH]c(=O)c2c1nc(-c1ccc(C#N)cc1)n2C1CCCC1,nt,34.3,nt
COc1ccc(-c2c3c([nH]c(=S)c2C#N)CCC3)cc1,11.7,80.6*,24.6
CN(C)c1cccc(C(=O)Nc2cccc(F)c2)c1,-73.8,80.1*,84.9*
CN1[C@@H]2CC[C@H]1CC(OC(=O)C(CO)c1ccccc1)C2 (stereo partly drawn),9.6,nt,nt
Cc1cc(NCCN2CCOCC2)n2nc(C)c(-c3ccccc3)c2n1,29.7,-0.3,nt
Cc1nn(Cc2ccccc2)c(C)c1NC(=O)c1cc2nc(-c3ccco3)cc(C(F)(F)F)n2n1,-33.9,5.8,nt
O=C(Nc1ccc(F)cc1)Nc1nnc(-c2ccncc2)s1,-4.4,nt,nt
COC(=O)c1sc(NC(C)=O)c(C(=O)OC)c1C,0.7,57.7*,0.0
CCOC(=O)c1sc(=S)n(-c2ccc(Cl)cc2)c1C,4.6,nt,nt
Cc1cc(C)cc(OCC(=O)Nc2nonc2NC(=O)COc2cc(C)cc(C)c2)c1,-3.2,78.1*,66.6*
O=C(Cn1c(=O)n(-c2ccccc2)c(=O)n1CC(=O)N1CCCCC1)N1CCCCC1,4.7,-3.5,nt
SMILES,RmlCD inh mix,HIV RNase H inh-1,HIV RNase H inh-2
CCCCCc1ccc(CC(=O)O)cc1,nt,-8.3,nt
O=C(c1ccco1)N1CCN(C(=O)c2snc3ccc(Cl)cc23)CC1,7.8,86.4*,-3.1
COCCn1c(SCc2ccc(C(=O)OC)o2)nc2cc(Cl)ccc2c1=O,10.8,-40.4,nt
COc1ccc(Br)cc1/C=c1\sc2nc(-c3ccco3)nn2c1=O,4.7,73.2*,?
Cc1cc(C)cc(NC(=O)C2CCCN(c3nc(C)cc(C)n3)C2)c1 (stereo not drawn),-20.3,70.4*,44.0
Cc1cc(C)n2c(SC/C(O)=C(\C#N)c3nc4ccccc4[nH]3)nnc2n1,-0.5,83.0*,?
COc1ccc(-n2cnnc2SCC(=O)c2cc(C)n(Cc3cccs3)c2C)cc1,-3.2,1.3,nt
COc1cccc(OCC(=O)Nc2c(C(=O)Nc3ccc(OC)cc3OC)oc3ccccc23)c1,nt,89.1*,92.9*
Cc1nc2c3c(-c4ccccc4)nc(N4CCOCC4)nc3nn2c(C)c1CCC(=O)O,nt,-5.3,nt
O=C(Nc1ccc(-c2nc3ccccc3o2)cc1)c1ccc2c(c1)OCO2,-73.1,26.9,nt
O=C(CSC1=NCCS1)Nc1ccc(S(=O)(=O)NC2CCCCC2)cc1,-6.2,nt,nt
Cc1nc(SCC(=O)c2ccccc2)n[nH]1,-2.8,59.2*,17.1
CN1CCN(C(=O)c2sc(=S)n(-c3ccccc3)c2N)CC1,-3.5,94.9*,59.0*
O=C(O)c1ccc2[nH]c3c(c2c1)CSCC3,1.5,65.8*,-1.1
CN(c1ccccc1)S(=O)(=O)c1ccc(C(=O)OCC(=O)N2CCOCC2)cc1,-29.9,-3.3,nt
